In the test the target is Nonstructural protein 3 (Zika virus) (UniProt A0A024AXB9).
[1] abbreviates: PRVABC59, Concentration 50.0 uM, Number of replicates 1.0.

Each structure is given as a SMILES string. Hit rate of the full screen: of about 2,700 compounds, about 160 (5.9%) showed an effect of 50% or more. This is one part of a sample in which strong results are shown more often than they occur.

Chain of Nonstructural protein 3 (Zika virus) (A0A024AXB9 as listed by the source): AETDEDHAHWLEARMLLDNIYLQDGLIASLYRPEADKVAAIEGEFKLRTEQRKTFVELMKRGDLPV

For `N=C(N)NCCC[C@H](NC(=O)[C@H](Cc1ccc(CN)cc1)NC(=O)c1ccccc1)B(O)O`, the inhibition (usually the drop in the measured response relative to a control, in per cent) (PRVABC59, Concentration 10.0 uM, Number of replicates 3.0, Standard deviation 0.04927937550217375 %) came out at 100%; the inhibition (PRVABC59, Concentration 49.5 uM, Number of replicates 2.0, Standard deviation 0.010099059252786384 %) came out at 99.8%; the inhibition (PRVABC59, Concentration 49.5 uM, Number of replicates 2.0, Standard deviation 0.01807256864147136 %) turned out to be 99.7%; the inhibition (PRVABC59, Concentration 49.5 uM, Number of replicates 2.0, Standard deviation 0.060713041042124986 %) amounted to 99.8%; the inhibition (PRVABC59, Concentration 49.5 uM, Number of replicates 2.0, Standard deviation 0.06905879139685818 %) came to 99.8%; the inhibition (PRVABC59, Concentration 49.5 uM, Number of replicates 2.0, Standard deviation 0.08298276144570521 %) worked out at 99.9%. For the same molecule, the inhibition was determined as 99.3% (PRVABC59, Concentration 49.5 uM, Number of replicates 2.0, Standard deviation 0.10271153264626066 %); 99.6% (PRVABC59, Concentration 49.5 uM, Number of replicates 2.0, Standard deviation 0.1066443393745092 %); 101% (PRVABC59, Concentration 49.95 uM, Number of replicates 2.0, Standard deviation 0.961660259200824 %); 99.9% (PRVABC59, Concentration 99.01 uM, Number of replicates 2.0, Standard deviation 0.020192723708963373 %); 99.7% (PRVABC59, Concentration 99.01 uM, Number of replicates 2.0, Standard deviation 0.05005292294196158 %); 99.7% (PRVABC59, Concentration 99.01 uM, Number of replicates 2.0, Standard deviation 0.0511966198231532 %). Also, the inhibition by setting is: (PRVABC59, Concentration 99.01 uM, Number of replicates 2.0, Standard deviation 0.06657179015992734 %) 99.4%; (PRVABC59, Concentration 99.01 uM, Number of replicates 2.0, Standard deviation 0.07055854485426984 %) 99.9%; (PRVABC59, Concentration 99.01 uM, Number of replicates 2.0, Standard deviation 0.0908591644954211 %) 99.8%; (PRVABC59, Concentration 99.01 uM, Number of replicates 2.0, Standard deviation 0.09853596007058937 %) 100%; (PRVABC59, Concentration 99.9 uM, Number of replicates 2.0, Standard deviation 0.9426813647289743 %) 101%; (PRVABC59, Concentration 198.0 uM, Number of replicates 2.0, Standard deviation 0.016157415845136337 %) 99.7%. The inhibition worked out at 99.5% (PRVABC59, Concentration 198.0 uM, Number of replicates 2.0, Standard deviation 0.0195885064887112 %); 99.6% (PRVABC59, Concentration 198.0 uM, Number of replicates 2.0, Standard deviation 0.04517602680706901 %); 99.7% (PRVABC59, Concentration 198.0 uM, Number of replicates 2.0, Standard deviation 0.06178660556739447 %); 99.7% (PRVABC59, Concentration 198.0 uM, Number of replicates 2.0, Standard deviation 0.09594645769808005 %); 99.2% (PRVABC59, Concentration 198.0 uM, Number of replicates 2.0, Standard deviation 0.10841922745899998 %); 99.7% (PRVABC59, Concentration 198.0 uM, Number of replicates 2.0, Standard deviation 0.1903446087692639 %).

Consider `Nc1ccc(/C=C/C(=O)C(=O)N2CCN(CCc3ccccc3)CC2)cc1`, for which the inhibition was 23.1% (PRVABC59, Concentration 49.5 uM, Number of replicates 2.0, Standard deviation 1.009989544626084 %); 38.5% (PRVABC59, Concentration 99.01 uM, Number of replicates 2.0, Standard deviation 0.19781370467497048 %); 56% (PRVABC59, Concentration 198.0 uM, Number of replicates 2.0, Standard deviation 0.599146111439346 %).

In the case of `O=C(/C=C/c1ccccc1)C(=O)N1CCN(CCc2ccccc2)CC1`, the inhibition runs as follows: (PRVABC59, Concentration 49.5 uM, Number of replicates 2.0, Standard deviation 0.08274041706676757 %) 1.32%; (PRVABC59, Concentration 99.01 uM, Number of replicates 2.0, Standard deviation 0.30038362391023454 %) 6.15%; (PRVABC59, Concentration 198.0 uM, Number of replicates 2.0, Standard deviation 0.5414096494264544 %) 13.3%; (PRVABC59, Concentration 200.0 uM, Number of replicates 1.0) 96.2%.

Turning to `O=Cc1ccc(N2CCC(C(=O)N3CCN(CCc4ccccc4)CC3)CC2)cc1`, the inhibition under setting [1] stood at 37.9%.

Consider `OCCOc1cc(COc2cccnc2F)nc(N2CCNCC2)n1`, for which the inhibition by setting is: (PRVABC59, Concentration 49.5 uM, Number of replicates 2.0, Standard deviation 1.0649598246775087 %) 10.8%; (PRVABC59, Concentration 99.01 uM, Number of replicates 2.0, Standard deviation 1.1158273619074888 %) 21.6%; (PRVABC59, Concentration 198.0 uM, Number of replicates 2.0, Standard deviation 0.21003831379185828 %) 36.7%.

`NC(=O)c1cn(C[C@H]2CCCN2c2ccnc3ccccc23)nn1`: the inhibition was determined as 13.6% (PRVABC59, Concentration 49.5 uM, Number of replicates 2.0, Standard deviation 1.7032876695413104 %); 21.5% (PRVABC59, Concentration 99.01 uM, Number of replicates 2.0, Standard deviation 1.9821170579482856 %); 35.6% (PRVABC59, Concentration 198.0 uM, Number of replicates 2.0, Standard deviation 3.129764278957135 %).

For `O=Cc1ccc(N2CCC(C(=O)N3CCC(CCN4CCCC4)CC3)CC2)cc1`, the inhibition under setting [1] worked out at 40.2%.

As to `O=Cc1ccc(N2CCC(C(=O)N3CCN(c4ccc([N+](=O)[O-])cc4C(F)(F)F)CC3)CC2)cc1`, under setting [1], the inhibition came to 51.4%.

`CS(=O)(=O)c1ccc(N2CCN(C(=O)C3CCN(c4ccc(C=O)cc4)CC3)CC2)c([N+](=O)[O-])c1`: the inhibition under setting [1] turned out to be 38.3%.

Take `Fc1ncccc1OCc1cc(Cl)nc(N2CCNCC2)n1`: the inhibition is 15.1% (PRVABC59, Concentration 49.5 uM, Number of replicates 2.0, Standard deviation 1.0140201320428779 %); 28.4% (PRVABC59, Concentration 99.01 uM, Number of replicates 2.0, Standard deviation 1.7990689115932277 %); 49% (PRVABC59, Concentration 198.0 uM, Number of replicates 2.0, Standard deviation 0.8686404786633404 %).

On to `COc1ccc(S(=O)(=O)n2nc(OC(=O)c3cccc(-c4ccccc4Cl)c3)cc2N)cc1`, for which the inhibition runs as follows: (PRVABC59, Concentration 49.5 uM, Number of replicates 2.0, Standard deviation 0.015159378472398365 %) 94.1%; (PRVABC59, Concentration 99.01 uM, Number of replicates 2.0, Standard deviation 0.0016885713387404585 %) 94.1%; (PRVABC59, Concentration 198.0 uM, Number of replicates 2.0, Standard deviation 0.07411371581986076 %) 93.9%.

Turning to `Cc1nc(C2CCN(Cc3c[nH]c4ccccc34)CC2)sc1C(=O)O`, the inhibition (PRVABC59, Concentration 49.5 uM, Number of replicates 2.0, Standard deviation 1.7503606417061577 %) came to 29.1%; the inhibition (PRVABC59, Concentration 99.01 uM, Number of replicates 2.0, Standard deviation 0.7623791698480982 %) was 49%; the inhibition (PRVABC59, Concentration 198.0 uM, Number of replicates 2.0, Standard deviation 0.018153490590612276 %) was 66.9%.

Consider `c1ccc(-c2csc(C3CCN(Cc4c[nH]c5ccccc45)CC3)n2)cc1`, for which the inhibition is 64.4% (PRVABC59, Concentration 49.5 uM, Number of replicates 2.0, Standard deviation 0.9101885047505917 %); 66.1% (PRVABC59, Concentration 99.01 uM, Number of replicates 2.0, Standard deviation 0.676804208631579 %); 66.1% (PRVABC59, Concentration 198.0 uM, Number of replicates 2.0, Standard deviation 0.5886424424408551 %).

For the molecule `c1ccc2sc(C3CCN(Cc4c[nH]c5ccccc45)CC3)nc2c1`, the inhibition (PRVABC59, Concentration 49.5 uM, Number of replicates 2.0, Standard deviation 0.0213310257935456 %) was found to be 83.5%; the inhibition (PRVABC59, Concentration 99.01 uM, Number of replicates 2.0, Standard deviation 0.10666052376433739 %) turned out to be 89.1%; the inhibition (PRVABC59, Concentration 198.0 uM, Number of replicates 2.0, Standard deviation 0.03774199707932348 %) came out at 90.7%.

Regarding `c1ccc2oc(C3CCN(Cc4c[nH]c5ccccc45)CC3)nc2c1`, the inhibition (PRVABC59, Concentration 49.5 uM, Number of replicates 2.0, Standard deviation 0.07645236015003325 %) was 37.2%; the inhibition (PRVABC59, Concentration 99.01 uM, Number of replicates 2.0, Standard deviation 0.17318915555138958 %) was determined as 54.7%; the inhibition (PRVABC59, Concentration 198.0 uM, Number of replicates 2.0, Standard deviation 0.13417938126885842 %) is 70.9%.
